Data taken from PubChem BioAssay.
Active and inactive are the calls of the source.

Tests used:
[1] = test system: Plasmodium falciparum Sir2 (PF13_0152, Sir2A); assay: Plasmodium falciparum Sir2A binding compounds – biochemical, small-molecule microarray, 635 nm fluorescence, primary screen (AID 1098); conditions: fluorescence 635 nm, higher = more signal;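 also: score merges spot fluorescence intensity with its signal-to-noise ratio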
[2] = probe aDKK1 binding to arrayed compounds – biochemical, biotinylated probe, 635/667 nm fluorescence, primary screen (AID 1099); conditions: small-molecule microarray, higher = more signal;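 also: score merges 667nm spot fluorescence with signal to noise across triplicate slides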
[3] = probe aCHRDL2 binding to arrayed compounds – biochemical, biotinylated probe, 635/667 nm fluorescence, primary screen (AID 1100); conditions: small-molecule microarray, higher = more signal
[4] = change in splice reporter luminescence, either direction, cell-based, HEK293, spliceosome inhibition project, primary screen (AID 1101); conditions: HEK293 splicing luciferase reporter, 24 h, higher = more signal, called active from +8 up or from −8 down;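 also: HEK293 cells carrying a splicing-competent luciferase reporter gene; test concentration not given here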
[5] = target: Fibroblast growth factor 10 (Homo sapiens) (UniProt O15520); assay: compounds binding fibroblast growth factor 10 – biochemical, small-molecule microarray, 635 nm fluorescence, primary screen (AID 1102); conditions: FGF10 binding, fluorescence 635 nm, higher = more signal
Fibroblast growth factor 10 (Homo sapiens), sequence (O15520 whole entry, looked up): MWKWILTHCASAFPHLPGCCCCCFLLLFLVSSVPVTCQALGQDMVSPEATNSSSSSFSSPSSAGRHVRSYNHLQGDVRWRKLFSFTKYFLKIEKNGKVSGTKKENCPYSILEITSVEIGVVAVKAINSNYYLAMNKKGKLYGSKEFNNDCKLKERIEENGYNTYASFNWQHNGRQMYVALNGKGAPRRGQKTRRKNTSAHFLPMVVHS

[6] = test system: glycogen synthase kinase-3 (GSK3A per assay name; protocol says GSK3B); assay: compounds binding glycogen synthase kinase-3 – biochemical, small-molecule microarray, 635 nm fluorescence, GSK3A, primary screen (AID 1103); conditions: fluorescence 635 nm, higher = more signal; also: the record names both GSK3A and GSK3B
[7] = target: Epidermal growth factor receptor (Homo sapiens) (UniProt P00533); assay: compounds binding epidermal growth factor receptor – biochemical, small-molecule microarray, 635 nm fluorescence, primary screen (AID 1104); conditions: EGFR binding, higher = more signal;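 also: score merges 667 nm emission intensity with spot signal to noise over triplicate slides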
Epidermal growth factor receptor (Homo sapiens), sequence (P00533 whole entry, looked up): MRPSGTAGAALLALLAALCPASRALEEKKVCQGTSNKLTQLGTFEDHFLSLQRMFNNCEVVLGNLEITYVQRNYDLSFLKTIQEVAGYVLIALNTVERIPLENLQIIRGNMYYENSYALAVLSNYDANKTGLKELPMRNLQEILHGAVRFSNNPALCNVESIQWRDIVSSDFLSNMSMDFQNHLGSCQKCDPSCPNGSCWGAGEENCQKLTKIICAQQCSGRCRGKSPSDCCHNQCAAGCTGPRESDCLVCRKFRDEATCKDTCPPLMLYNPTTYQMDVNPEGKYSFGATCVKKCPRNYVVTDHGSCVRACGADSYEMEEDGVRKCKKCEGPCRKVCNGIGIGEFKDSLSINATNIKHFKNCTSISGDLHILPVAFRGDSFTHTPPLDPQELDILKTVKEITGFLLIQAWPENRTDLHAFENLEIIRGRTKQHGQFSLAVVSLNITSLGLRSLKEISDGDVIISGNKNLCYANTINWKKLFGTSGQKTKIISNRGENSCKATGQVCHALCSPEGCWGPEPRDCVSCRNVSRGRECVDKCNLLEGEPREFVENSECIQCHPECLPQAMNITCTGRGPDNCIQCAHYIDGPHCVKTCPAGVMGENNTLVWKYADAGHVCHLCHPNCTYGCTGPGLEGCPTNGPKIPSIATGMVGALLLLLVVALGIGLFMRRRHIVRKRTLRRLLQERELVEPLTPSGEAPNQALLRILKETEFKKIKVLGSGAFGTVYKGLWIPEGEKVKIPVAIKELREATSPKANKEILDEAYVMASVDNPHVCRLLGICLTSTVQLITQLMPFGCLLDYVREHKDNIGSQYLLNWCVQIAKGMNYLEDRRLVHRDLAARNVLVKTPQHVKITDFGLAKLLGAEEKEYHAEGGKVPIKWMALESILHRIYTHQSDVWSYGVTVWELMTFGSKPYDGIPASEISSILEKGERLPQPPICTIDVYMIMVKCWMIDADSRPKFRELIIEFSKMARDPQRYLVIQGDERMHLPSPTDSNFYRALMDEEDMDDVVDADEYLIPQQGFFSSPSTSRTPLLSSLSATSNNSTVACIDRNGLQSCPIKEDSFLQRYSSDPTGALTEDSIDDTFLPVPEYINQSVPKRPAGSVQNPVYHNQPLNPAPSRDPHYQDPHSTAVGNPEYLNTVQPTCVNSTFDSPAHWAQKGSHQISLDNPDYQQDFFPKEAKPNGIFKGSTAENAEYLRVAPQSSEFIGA

[8] = target: Follistatin-related protein 3 (Homo sapiens) (UniProt O95633); assay: compounds binding follistatin-related protein 3 – biochemical, small-molecule microarray, 635 nm fluorescence, primary screen (AID 1105); conditions: FSTL3 binding, higher = more signal;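 also: score merges emission near 667 nm and signal to noise per printed spot across three slides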
Follistatin-related protein 3 (Homo sapiens), sequence (O95633 whole entry, looked up): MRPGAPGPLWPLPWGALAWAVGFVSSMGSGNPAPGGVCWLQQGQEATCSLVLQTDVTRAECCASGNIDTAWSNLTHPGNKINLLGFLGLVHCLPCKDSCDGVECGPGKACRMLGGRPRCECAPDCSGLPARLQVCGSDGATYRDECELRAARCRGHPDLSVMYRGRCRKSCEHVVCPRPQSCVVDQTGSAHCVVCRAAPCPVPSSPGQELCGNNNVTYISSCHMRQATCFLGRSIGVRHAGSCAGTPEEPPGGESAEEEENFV

[9] = target: Dickkopf-related protein 1 (Homo sapiens) (UniProt O94907); assay: small molecules binding DKK1 protein – biochemical, small-molecule microarray, 635 nm fluorescence scan, primary screen (AID 1106); conditions: higher = more signal;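 also: score merges emission near 667 nm with signal to noise over three replicate slides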
Dickkopf-related protein 1 (Homo sapiens), sequence (O94907 whole entry, looked up): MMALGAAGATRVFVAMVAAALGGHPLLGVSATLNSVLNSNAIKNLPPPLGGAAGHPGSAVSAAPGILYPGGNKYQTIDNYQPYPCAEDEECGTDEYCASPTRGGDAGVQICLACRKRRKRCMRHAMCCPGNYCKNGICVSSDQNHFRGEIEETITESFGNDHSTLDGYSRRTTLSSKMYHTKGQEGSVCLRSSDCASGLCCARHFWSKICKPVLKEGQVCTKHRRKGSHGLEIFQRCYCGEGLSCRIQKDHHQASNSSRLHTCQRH

[10] = test system: Inhibin beta A chain (activin A); assay: small molecules binding activin A – biochemical, small-molecule microarray, 635 nm fluorescence scan, primary screen (AID 1107); conditions: INHBA, higher = more signal;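 also: mouse activin A protein probed at 4.33 µg/mL on printed slides; score merges bound-protein fluorescence near 667 nm with spot signal-to-noise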
[11] = test system: Human papillomavirus type 1a protein E7 (residues 44-93); assay: small molecules binding HPV E7 44-93 – biochemical, small-molecule microarray, residues 44-93, 635 nm fluorescence, primary screen (AID 1108); conditions: fluorescence 635 nm, higher = more signal;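 also: E7 fragment applied at 1 µg/mL in TBST for 1 h at 4 C; score combines spot fluorescence with its signal to noise ratio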
[12] = hepatitis C replication reporter changes, two-sided – Huh7 cells, luciferase reporter, HCV replication inhibitor project, primary screen (AID 1109); conditions: Huh7 HCV replicon luciferase reporter, 48 h; higher = more signal;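 also: huh7 hepatoma cells harbouring a luciferase neomycin HCV replicon reporter; luciferase luminescence as measure of HCV replicon replication; test concentration not given here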
[13] = target: Left-right determination factor 2 (Homo sapiens) (UniProt O00292); assay: small molecules binding LEFTY2 protein – biochemical, small-molecule microarray, 635 nm fluorescence scan, primary screen (AID 1110); conditions: higher = more signal
Left-right determination factor 2 (Homo sapiens), sequence (O00292 whole entry, looked up): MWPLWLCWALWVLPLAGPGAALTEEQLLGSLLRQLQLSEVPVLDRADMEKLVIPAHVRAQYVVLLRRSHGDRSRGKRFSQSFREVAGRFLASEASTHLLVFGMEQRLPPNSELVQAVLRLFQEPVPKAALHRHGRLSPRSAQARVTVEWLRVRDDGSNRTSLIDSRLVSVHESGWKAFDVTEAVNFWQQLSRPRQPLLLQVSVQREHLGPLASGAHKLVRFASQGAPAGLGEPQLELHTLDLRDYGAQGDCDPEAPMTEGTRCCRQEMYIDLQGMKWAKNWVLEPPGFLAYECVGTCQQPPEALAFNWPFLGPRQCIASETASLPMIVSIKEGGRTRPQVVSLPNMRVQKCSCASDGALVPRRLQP

[14] = target: Calmodulin-1 (Homo sapiens) (UniProt P0DP23); assay: small molecules binding calmodulin-1 with EGTA – biochemical, small-molecule microarray, Cy5-labelled CALM1, profiling panel (AID 1111); conditions: Cy5-CALM1 binding fluorescence, higher = more signal;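 also: labelled calmodulin applied in Tris saline Tween buffer holding calcium plus EGTA and DTT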
[15] = target: Calmodulin-1 (Homo sapiens) (UniProt P0DP23); assay: small molecules binding Ca-loaded calmodulin-1 – biochemical, small-molecule microarray, Cy5-labelled CALM1, plus calcium, artefact control for SMM control-protein annotation, profiling panel (AID 1112); conditions: Cy5-CALM1 binding fluorescence, higher = more signal;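 also: score merges spot fluorescence with signal to noise from triplicate slides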
[16] = probe aWnt5a binding to arrayed compounds – biochemical, biotinylated probe, 635/667 nm fluorescence, primary screen (AID 1113); conditions: small-molecule microarray, higher = more signal;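 also: score merges 667 nm fluorescence intensity with signal-to-noise per printed feature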
[17] = probe aShh binding to arrayed compounds – biochemical, biotinylated probe, 635/667 nm fluorescence, primary screen (AID 1114); conditions: small-molecule microarray, higher = more signal;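 also: probe is biotin-labelled aShh protein from a stem cell growth factor screen; measures binding of labelled protein to compounds printed on the slide; score merges feature fluorescence at 667 nm with signal-to-noise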
[18] = probe aNog binding to arrayed compounds – biochemical, biotinylated probe, 635/667 nm fluorescence, primary screen (AID 1115); conditions: small-molecule microarray, higher = more signal;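 also: probe is biotinylated aNog protein used at 0.15 µg/mL for 1 h at 4 C; z-score combines 667 nm fluorescence of each spot with its signal to noise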
[19] = target: Torsin-1A-interacting protein 1 (Homo sapiens) (UniProt Q5JTV8); assay: compound microarray binding of lysate hLAP1 – cell lysate, small-molecule microarray, COS7 lysate, 635/667 nm fluorescence, primary screen (AID 1116); conditions: 635 nm fluorescence, higher = more signal
Torsin-1A-interacting protein 1 (Homo sapiens), sequence (Q5JTV8 whole entry, looked up): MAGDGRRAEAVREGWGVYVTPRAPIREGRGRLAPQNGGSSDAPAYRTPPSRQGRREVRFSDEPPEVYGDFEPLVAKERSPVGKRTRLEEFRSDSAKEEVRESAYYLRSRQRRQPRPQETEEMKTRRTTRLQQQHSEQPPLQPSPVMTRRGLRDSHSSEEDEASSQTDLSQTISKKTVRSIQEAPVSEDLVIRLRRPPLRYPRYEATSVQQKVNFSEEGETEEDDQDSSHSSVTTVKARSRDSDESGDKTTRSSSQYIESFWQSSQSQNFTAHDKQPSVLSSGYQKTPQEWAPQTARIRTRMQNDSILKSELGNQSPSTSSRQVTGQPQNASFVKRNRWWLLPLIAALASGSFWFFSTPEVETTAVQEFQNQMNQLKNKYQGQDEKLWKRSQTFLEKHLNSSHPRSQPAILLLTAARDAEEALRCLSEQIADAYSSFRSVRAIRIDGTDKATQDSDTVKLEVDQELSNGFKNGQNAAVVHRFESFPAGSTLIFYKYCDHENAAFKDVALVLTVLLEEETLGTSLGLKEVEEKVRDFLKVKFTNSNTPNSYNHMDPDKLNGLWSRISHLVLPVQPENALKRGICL

[20] = target: Alpha-bungarotoxin (Bungarus multicinctus) (UniProt P60615); assay: compounds binding labelled alpha-BTX control protein – biochemical, small-molecule microarray, Alexa647 label, 635/667 nm fluorescence, artefact control for SMM control protein annotation, profiling panel (AID 1117); conditions: alpha-BTX-A647 binding fluorescence, higher = more signal
Alpha-bungarotoxin (Bungarus multicinctus), sequence (P60615 whole entry, looked up): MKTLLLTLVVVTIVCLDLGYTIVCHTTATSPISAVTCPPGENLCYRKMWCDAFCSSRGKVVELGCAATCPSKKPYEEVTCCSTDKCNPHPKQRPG

Compound	composite z-score [1]	composite z-score [2]	composite z-score [3]	z-score [4]	composite z-score [5]	composite z-score [6]	composite z-score [7]	composite z-score [8]	composite z-score [9]	composite z-score [10]	composite z-score [11]	z-score [12]	composite z-score [13]	composite z-score [14]	composite z-score [15]	composite z-score [16]	composite z-score [17]	composite z-score [18]	composite z-score [19]	composite z-score [20]
COC(=O)[C@]1(CCS(=O)(=O)c2ccccc2)N=C(c2ccc(OCCCO)cc2)O[C@@H]1c1ccccc1CN=[N+]=[N-]	1.24	0.366	0.763	1.08 (inactive)	0.63	1.28	0.231	0.702	0.0636	0.681	1.41	-2.98	0.0011	0.631	-0.48	0.0785	-0.0035	1.02	0.879	0.969
COc1cc2c(cc1OC)CN(C(=O)[C@H]1[C@@H]3C(=O)O[C@@H](c4ccccc4)[C@@H](c4ccccc4)N3[C@@H](c3ccc(OCCO)cc3)[C@]13C(=O)Nc1ccc(C#CCCO)cc13)CC2	0.903	-0.269	0.33	-0.296 (inactive)	1.4	1.29	0.292	1.37	0.167	0.813	1.43	-0.563	0.509	1.23	0.642	0.0668	-0.0146	0.033	1.02	1.72
COCCOC(=O)N1C(=O)[C@@]2(c3cc(C#Cc4ccc(OC)cc4)ccc31)[C@H](C(=O)N1CCN(c3ncccn3)CC1)[C@H]1C(=O)O[C@H](c3ccccc3)[C@H](c3ccccc3)N1[C@@H]2c1ccccc1OCCO	0.625	-0.0221	0.221	-0.562 (inactive)	0.343	-0.142	0.139	-0.181	-0.163	0.443	1.23	-0.509	0.0641	0.551	0.858	-0.131	-0.0011	0.187	0.931	1
COCCOC(=O)N1C(=O)[C@@]2(c3cc(C#CC4(O)CCCCCC4)ccc31)[C@H](C(N)=O)[C@H]1C(=O)O[C@H](c3ccccc3)[C@H](c3ccccc3)N1[C@@H]2c1ccccc1OCCO	1.28	0.919	-0.423	-1.96 (inactive)	1.15	1.3	0.639	1.16	0.974	-0.505	1.38	-3.3	0.339	-0.0545	-0.0174	-0.0758	-0.223	-0.531	0.529	1.01
COc1c(C)cc(-c2cc3c(c(Cc4ccccc4)n2)[Si](C(C)C)(C(C)C)OC3)cc1C	0.214	-0.0724	-0.313	-0.206 (inactive)	0.0744	-0.0485	0.181	0.235	0.0324	0.137	-0.0363	-0.637	0.265	0.0153	0.0467	-0.096	-0.123	-0.393	-0.0091	0.229
C[C@@H]1ON(c2ccc(C(=O)OC(C)(C)C)cc2)[C@H](c2ccc(Br)cc2)[C@H]1C(=O)N1C(=O)OC[C@H]1Cc1ccccc1	0.992	-0.0749	-0.17	-0.65 (inactive)	1.17	1.31	0.701	1.21	1.11	-0.109	1.38	1.05	0.498	0.79	-0.115	-0.0643	-0.138	0.25	0.323	0.544
O=C1O[C@@H](c2ccccc2)[C@@H](c2ccccc2)N2[C@@H](c3ccc(O)cc3)[C@]3(C(=O)Nc4ccc(C#CC5=CCCCC5)cc43)[C@@H](C(=O)N3CCN(c4ncccn4)CC3)[C@H]12	1.59	-0.446	-0.0675	-0.339 (inactive)	1.33	1.28	0.383	0.872	0.283	-0.0915	1.17	-1.9	0.333	1.19	-0.581	-0.0459	0.0756	-0.14	0.951	0.862
CN1C(=O)C2C=CC(C(O)C3CCCCC3)N(N3CCCCC3)C2C1=O (stereo not given)	1.15	0.429	0.833	1.77 (inactive)	1.06	0.675	0.442	1.45	0.379	0.776	1.47	-0.306	0.194	0.407	-0.331	0.164	0.109	1.31	1.4	1.66
CO[C@H]1O[C@H](CO)[C@@H](OC(=O)Nc2ccc(Oc3ccccc3)cc2)[C@H](OC(=O)Nc2ccccc2-c2ccccc2)[C@@H]1OC(=O)Nc1ccccc1-c1ccccc1	1.31	0.686	0.609	-1.52 (inactive)	0.959	1.15	0.223	0.787	0.338	0.586	1.02	-3.19	0.242	2.17	0.409	-0.0667	0.256	1.74	1.27	1.52
CCOC(=O)C[C@H]1[C@H](OC(=O)c2ccc(C(=O)c3ccccc3)cc2)[C@@H](NC(=O)c2ccc3ccccc3c2)c2cc(OCCCO)ccc2N1C(=O)c1ccccc1	0.422	0.489	0.17	-0.072 (inactive)	0.734	0.993	0.0993	0.786	0.105	0.007	0.974	-0.617	0.317	0.988	0.602	-0.0346	0.0684	0.612	0.602	1.04
O=C1O[C@@H](c2ccccc2)[C@@H](c2ccccc2)N2[C@@H](c3ccccc3OCCO)[C@]3(C(=O)Nc4ccc(C#CC5=CCCCC5)cc43)[C@@H](C(=O)NC[C@H](O)c3ccccc3)[C@H]12	1.3	-0.108	-0.149	-1.13 (inactive)	0.717	1.3	0.496	1.22	0.352	0.623	1.35	-3.33	0.556	1.08	0.0728	0.0388	-0.0709	0.0483	0.519	1.31
